# Laboratory results taken from PubChem BioAssay AID652010 (The Scripps Research Institute Molecular Screening Center, 2013).
# Out of some 370,000 compounds screened, about 4,100 (1.1%) were called active.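 How the source made its calls: active means inhibition above the mean over all tested compounds plus 3 SD (cut at about 3.6% in these data); inactive means the rest.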 The full list was thinned out, with actives kept by preference.
# Experiment: DAX1 (NR0B1) inhibitors on StAR promoter, primary screen, cell-based, luminescence, SF-1 (NR5A1), full-length DAX-1 (AID 652010);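 further: 0% = DAX-1 cells with DMSO and 100% = cells lacking DAX-1 with DMSO; higher inhibition means more luminescence from relief of DAX-1 repression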
# Details: HEK293T StAR-luciferase reporter, SF-1/DAX-1 repression relief; at 6.8 µM; active compounds read high
row,SMILES,inhibition
1,CCn1c(SCC(=O)NCC2CCCO2)nc2ccccc21 (stereo not drawn),0.35% (inactive)
2,C=CCn1c(SCC(N)=O)nnc1-c1ccccc1OC,-0.12% (inactive)
3,O=C(CSc1nc2ccccc2s1)NN=Cc1ccc(O)cc1O,-0.65% (inactive)
4,COc1cccc2cc(C(C)N(CCCN3CCOCC3)C(=O)Nc3ccc(Cl)cc3)oc12 (stereo not drawn),-0.37% (inactive)
5,CCOC(=O)N1CCN(S(=O)(=O)c2ccc3c(c2)C(C)C(=O)N3)CC1 (stereo not drawn),0.76% (inactive)
6,Cc1ccc(C(=O)Nc2ccc3c(c2)OCCO3)cc1S(=O)(=O)N1CCOCC1,1.01% (inactive)
7,O=S(=O)(Nc1ccc2nc(N3CCOCC3)sc2c1)c1ccccc1,4.19% (active)
8,COCc1cc(N2CCN(C(=O)OC(C)(C)C)C[C@@H]2C)ccc1N1CCN(Cc2ccccc2)[C@H](C)C1,-0.7% (inactive)
9,O=C(Nc1cc(F)ccc1F)c1ccc2c(=O)n3c(nc2c1)CCC3,3.87% (active)
10,Nc1nc2c(ncn2[C@@H]2O[C@H](CNCc3ccc(OCCCN4CCOCC4)cc3)[C@@H](O)[C@H]2O)c(=O)[nH]1,1.17% (inactive)
11,CC(C)(C)n1nc2c(c1NC(=O)c1ccc(S(=O)(=O)N3CCCC3)cc1)CS(=O)C2 (stereo not drawn),-0.67% (inactive)
12,COc1ccc(-n2c(COc3ccc(C)cc3)nnc2SCC(=O)Nc2ccc(Oc3ccccc3)cc2)cc1,-1.51% (inactive)
13,CCC(=O)Nc1ccc2c(c1)C(=O)N(C)[C@@H]1CC[C@@H](CC(=O)NCCc3ccccc3)O[C@H]1CO2,0.25% (inactive)
14,CCCCCN1CCCCC(NC(=O)C(C)CCC)C1=O (stereo not drawn),0.06% (inactive)
15,COC[C@@H]1CCCN1c1ccc2c(c1)O[C@H](C)CCN(C1CC1)S2(=O)=O,-1.04% (inactive)
16,CN(C)CC(=O)N[C@@H]1C[C@@H]2O[C@H](CO)CC[C@@H]2O[C@@H]1CCc1ccc(C#Cc2ccccc2)cc1,-1.24% (inactive)
17,Cc1ccc(C(=O)N2CCN(C3CCCCC3)CC2)s1,0.45% (inactive)
18,O=C(NCCN1C(=O)S/C(=C\c2cccnc2)C1=O)c1ccc(S(=O)(=O)N2CCCC2)cc1,-0.2% (inactive)
19,Cc1[nH]nc(-c2ccc(OCc3cnn(-c4ccccc4)c3)cc2O)c1Oc1ccc(Cl)cc1,-0.45% (inactive)
20,COc1ccc(C2CC(=O)C=C(NCC3CCCO3)C2)cc1 (stereo not drawn),-0.07% (inactive)

row,SMILES,inhibition
1,O=C(C1CCC(=O)N(C2CC2)C1)N1CCN(c2ccc(Cl)cc2)CC1 (stereo not drawn),-0.61% (inactive)
2,Cc1ccccc1NC(=O)Cn1nnc(-c2ccccc2F)n1,-0.11% (inactive)
3,COC(=O)c1ccccc1Oc1c(F)c(F)nc(N2CCOCC2)c1F,0.02% (inactive)
4,CC(Oc1ccccc1[N+](=O)[O-])C(=O)N/N=C/c1ccoc1 (stereo not drawn),6.45% (active)
5,COc1ccc(S[C@]2(C(=O)N(C)C)CC(=O)N(c3ccc(OC)cc3)[C@@H]2c2ccc(OC)cc2)cc1,-0.46% (inactive)
6,CC(C)(C)NC(=O)Cn1cnc2cc([N+](=O)[O-])ccc2c1=O,0.18% (inactive)
7,C[C@H](O)[C@@H]1CN2CCc3ccc(-c4ccc5c(c4)OCO5)cc3[C@@H]2C[C@@H]1N(C)C(=O)C1CCCCC1,0.38% (inactive)
8,O=C(NCC(=O)N1CCCC(C(F)(F)F)C1)c1ccccc1F (stereo not drawn),4.23% (active)
9,O=C(CSc1nnc(-c2ccccn2)n1-c1ccccc1)Nc1ccc2cn[nH]c2c1,-1.05% (inactive)
10,CC(C)c1ccc(NS(=O)(=O)c2cn(C)c(=O)n(C)c2=O)cc1,1.86% (inactive)
11,Cc1ccccc1Nc1nc(N)nc(CSc2nnc3ccccn23)n1,0.79% (inactive)
12,COCCCNC(=O)COc1cc(C)c(Cl)c(C)c1,-0.64% (inactive)
13,O=C(CCCCCn1c(=O)[nH]c2ccccc2c1=O)NCCc1c[nH]c2ccccc12,-0.81% (inactive)
14,CCOc1cc(/C=N/O)ccc1OCc1ccccc1F,0.47% (inactive)
15,CCC(C)c1ccc(O)c(/C=N/O)c1 (stereo not drawn),0.8% (inactive)
16,CCC(=O)Nc1ccc(-c2ccc(N3CCCCC3)nn2)cc1,4.53% (active)
17,C[C@H]1[C@H](c2ccccc2)Oc2cc(Br)ccc2S(=O)(=O)N1Cc1cccc(F)c1,-0.98% (inactive)
18,Cc1cc(=O)[nH]c(SCC(=O)Nc2ccc(F)cc2F)n1,0.67% (inactive)
19,COc1ccc(C(=O)CSc2nnc(-c3cnccn3)n2-c2ccc(C)cc2)cc1,0.38% (inactive)
20,COc1ccc(NC(=O)c2ccc(OC)cc2)cc1,4.59% (active)

row,SMILES,inhibition
1,COC(=O)C[C@@H]1CC[C@@H]2[C@@H](COc3ccc(NC(=O)Nc4ccc(F)c(F)c4)cc3C(=O)N2C)O1,-1.81% (inactive)
2,CN(C)CCN(C(=O)C1=COCCO1)c1nc2ccc(Cl)cc2s1,4.61% (active)
3,COc1cc(C=C(OC(C)=O)c2ccc3c(c2)OCO3)cc(OC)c1OC,-1.67% (inactive)
4,S=C(c1ccc(-c2ccccc2)o1)N1CCCCC1,5.8% (active)
5,COc1cccc(Nc2nnc(SCC(=O)N3CC(C)OC(C)C3)s2)c1 (stereo not drawn),0.08% (inactive)
6,COC(=O)Nc1nc2ccc(Sc3ccccc3)cc2[nH]1,0.19% (inactive)
7,CCCS(=O)(=O)N1CCC(C(=O)NCCc2ccc(OC)c(OC)c2)CC1,0.15% (inactive)
8,O=C(c1cc(COc2ccc(F)cc2F)on1)N1CCOCC1,1.39% (inactive)
9,Cc1ccc(NC(=O)N2c3ccccc3SC2c2ccco2)c(C)c1 (stereo not drawn),-1.05% (inactive)
10,CCOC(=O)c1csc(NC(=O)C2CCCN(S(=O)(=O)c3ccc(Cl)s3)C2)n1 (stereo not drawn),-2.18% (inactive)
11,CC(C)CC(=O)N/C(N)=N/c1nc2ccccc2s1,4.37% (active)
12,Cc1ccc(OCCCC(=O)Nc2ccc3c(c2)OCCO3)cc1,-0.75% (inactive)
13,O=C(O)c1cccc(N=NN2CCCCCC2)c1,6.35% (active)
14,CC(C)N1CCCCC(NC(=O)c2ccc3ccccc3c2)C1=O (stereo not drawn),0.26% (inactive)
15,Cc1nc2ccc(C(=O)N3CCN(C(=O)C(C)(C)C)CC3)cc2n1C1CCCC1,1.16% (inactive)
16,CCOC(=O)[C@]12CCCC3=C1N(CCC3)C(=O)[C@@H](CC(=O)NCC13CC4CC(CC(C4)C1)C3)C2,-1.84% (inactive)
17,COc1cccc(CNC(=O)CNS(=O)(=O)c2ccc3nc(C)sc3c2)c1OC,-0.3% (inactive)
18,CN1C(=O)C2CC(O)C(SC3CC4C(=O)N(C)C(=O)C4CC3O)CC2C1=O (stereo not drawn),0.64% (inactive)
